Laboratory results: article PMC8769072, “Proteome‐scale mapping of binding sites in the unstructured regions of the human proteome” (Molecular Systems Biology, 2022)

Sequence of USP7 53-206, Q93009 (Q93009 53-206): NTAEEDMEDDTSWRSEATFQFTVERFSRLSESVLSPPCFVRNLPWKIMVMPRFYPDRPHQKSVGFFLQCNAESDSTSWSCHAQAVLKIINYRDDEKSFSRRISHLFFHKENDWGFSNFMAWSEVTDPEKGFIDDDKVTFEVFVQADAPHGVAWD
Sequence of TSG101 1-145, Q99816 (Q99816 1-145): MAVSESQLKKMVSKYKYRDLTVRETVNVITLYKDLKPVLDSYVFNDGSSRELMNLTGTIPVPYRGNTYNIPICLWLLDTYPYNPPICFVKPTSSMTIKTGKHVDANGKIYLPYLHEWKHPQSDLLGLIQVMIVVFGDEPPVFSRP

Binder | selected by phage display (TSG101 1-145, Q99816) | selected by phage display (USP7 53-206, Q93009)
GPTAPPAPGPTAPPAF [SUFU, Q9UMX1] | confidence 2 (active) | 
LSRTFLSIPSAPPLYL [CCDC168, Q8NDH2] | confidence 2 (active) | 
NLSLTPSAPSLTLEAG [SRCAP, Q6ZRS2] | confidence 3 (active) | 
SSVPTTINTIGTSTST [SAMD4A, Q9UPU9] |  | confidence 2 (active)
ANTDPTAPPYDTLLVF [CDH3, P22223] | confidence 2 (active) | 
HVSNDASSSVAESSSP [KIAA0408, Q6ZU52] |  | confidence 3 (active)
PSAPPQVQLPVSLDLP [ZFHX4, Q86UP3] | confidence 2 (active) | 
SFGINVATPGSSTTTG [POM121, Q96HA1] |  | confidence 3 (active)
LLPETVSPSAPSWREP [CBX6, O95503] | confidence 3 (active) | 
LAGPSLSSSSFSPSSS [ZFP36, P26651] |  | confidence 2 (active)
PSAPTPPIPSPPSTLP [ANTXR1, Q9H6X2] | confidence 2 (active) | 
PTAPIFLQGLSDLKVM [MYLK, Q15746] | confidence 3 (active) | 
DAASSSGSSSHAHVNS [RTTN, Q86VV8] |  | confidence 3 (active)
TVITSVSSASSSSTVL [KLF12, Q9Y4X4] |  | confidence 4 (active)
ASGSSVPSSPVSESVL [GRM1, Q13255] |  | confidence 4 (active)
DSTVHTSATAPTYIAN [MGAM2, Q2M2H8] | confidence 3 (active) | 
MSVSSISSAGSSVASA [MARK1, Q9P0L2] |  | confidence 3 (active)
LTPTAPSRTGSVQTPP [SSFA2, P28290] | confidence 4 (active) | 
DRASSSSGTIVQEAYG [SYNE2, Q8WXH0] |  | confidence 2 (active)
SSSSSLSSASSSSTVV [ING3, Q9NXR8] |  | confidence 2 (active)
PLEPSAPSKLHSVTGI [BEST1, O76090] | confidence 3 (active) | 

Binder | selected by phage display (TSG101 1-145, Q99816) | selected by phage display (USP7 53-206, Q93009)
AGPGGGLTPSAPPYGA [PIP4P1, Q86T03] | confidence 3 (active) | 
APSAPPAPPAPPESTV [ATOH8, Q96SQ7] | confidence 3 (active) | 
SSSSPSPPPLSAISSV [PRDM2, Q13029] |  | confidence 2 (active)
VPNMPSAPQAYSELQM [UBAP1, Q9NZ09] | confidence 3 (active) | 
GSIVRPSAPPARSSVP [YLPM1, P49750] | confidence 2 (active) | 
QSHLATAGSTSSHSLQ [ESR1, P03372] |  | confidence 3 (active)
EALLTPLPPSAPPSVD [NPIPA3, F8WFD2] | confidence 3 (active) | 
GAMAVTANPPSNPYWI [ATP10D, Q9P241] | confidence 2 (active) | 
MPIVMARDLEETASSS [TTLL5, Q6EMB2] |  | confidence 3 (active)
AYEGPSTSVVPTPDEG [MAGEE1, Q9HCI5] |  | confidence 4 (active)
VPSAPIDPQAQLEADK [PKNOX2, Q96KN3] | confidence 2 (active) | 
AASTSVTAGWGDVASS [HIPK2, Q9H2X6] |  | confidence 2 (active)
DAPLLQPSAPSSSSSQ [GGA3, Q9NZ52] | confidence 2 (active) | 
MDTEPNPGTSSVSTTT [PHC3, Q8NDX5] |  | confidence 2 (active)
VSAPGRSIEASVDVPA [AHNAK2, Q8IVF2] |  | confidence 2 (active)
GPSSSTTTTTTTTEQP [MAP3K1, Q13233] |  | confidence 3 (active)
PLTASSEQTAASSSSS [WBP1, Q96G27] |  | confidence 2 (active)
SLMPSAPHPVKEASPG [TET1, Q8NFU7] | confidence 3 (active) | 
SGMVTNSVPTASSSVL [SALL1, Q9NSC2] |  | confidence 4 (active)
SLQNQQNAHTSRMLQV [GPR179, Q6PRD1] |  | confidence 2 (active)
LSNSESKATSSLMMLD [SIX4, Q9UIU6] |  | confidence 2 (active)

Binder | selected by phage display (TSG101 1-145, Q99816) | selected by phage display (USP7 53-206, Q93009)
PSVPSVSTTSVTMPNV [TSC22D2, O75157] |  | confidence 4 (active)
DVPSVSDHSQQVVDSG [KAT6A, Q92794] |  | confidence 3 (active)
AMPAPTPSSSPVPTLS [NXF1, Q9UBU9] |  | confidence 2 (active)
PTAPPLQPHPGLHHQS [CHD7, Q9P2D1] | confidence 4 (active) | 
STMPESPSSSTTATTT [SP4, Q02446] |  | confidence 3 (active)
TVPSHSSHATAVTTSN [SAP130, Q9H0E3] |  | confidence 4 (active)
EEQAGTVASAPLGHSD [LRRFIP1, Q32MZ4] | confidence 4 (active) | 
MPSSSHGSMGGYNHSV [SS18, Q15532] |  | confidence 2 (active)
PSAAEHIVSPSAPAGD [TACC2, O95359] | confidence 2 (active) | 
SGSVQTSSPPQLETVR [ARAP2, Q8WZ64] |  | confidence 2 (active)
HDATASSSSAAATVRA |  | confidence 4 (active)
PTLQPSAPQQARDPFE [DENND1A, Q8TEH3] | confidence 2 (active) | 
EHAEIARWGQTLPTTS [SPTBN4, Q9H254] |  | confidence 2 (active)
DASSQTRMVHASASTS |  | confidence 3 (active)
VALEHERAAAAGSSSS [ABHD12, Q8N2K0] |  | confidence 3 (active)
LPSTSGSEGVPFRTVS [EPHA2, P29317] |  | confidence 2 (active)
VQPSAPEHSSLASWLL [GUCY1B2, O75343] | confidence 4 (active) | 
SAMSVPGMSTGTVLGA [ARNTL2, Q8WYA1] |  | confidence 2 (active)
KPSAPPAPELNNSLHP [KMT2D, O14686] | confidence 3 (active) | 
EMAVVLNGGTIPTAPP [GPRC5B, Q9NZH0] | confidence 4 (active) | 
